Screening data: PubChem BioAssay, several laboratories
An excerpt weighted towards active compounds, which were near 3% of everything screened.
EWS-Fli block – EWS/Fli-driven NR0B1 reporter inhibitors, primary screen, A673 cells, NR0B1 luciferase, luminescence, MLPCN library; inhibition, % at 12.6 µM; viability-normalised; hit rate 0.67% among 350,000; AID 651661, 2012;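 active = mean inhibition of at least 50% after viability correction, with every replicate also passing that limit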;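 also: firefly luciferase signal divided by Alamar Blue viability fluorescence both relative to DMSO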
PAX8 inh HTS – inhibitors of PAX8-driven TPO luciferase reporter, primary screen, RMG-I cells, single concentration; hit rate 1.2% among 360,000; SteadyGlo, 24 h; AID 652154, 2013; inhibition, % at 12.6 µM;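 active = mean replicate inhibition at least 60% with every replicate also reaching 60%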;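 also: luciferase light reporting Pax8 driven TPO promoter activity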
MITF TRPM1 inh – inhibitors of MITF-dependent TRPM1 promoter reporter, primary screen, cell-based, SK-MEL-5, single point, luciferase; AID 488899, 2010; SK-MEL-5 TRPM1 promoter luciferase, 24 h; hit rate 0.83% among 330,000; inhibition, % at 12.5 µM;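 active = mean inhibition across replicates of 60% or more, whatever share of single replicates reaches that level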
ABHD5 PLIN5 PPI – ABHD5-PLIN5 interaction inhibitors, primary screen, cell lysate, split luciferase complementation, luminescence; Split G. princeps luciferase complementation, 4 h; hit rate 0.78% among 360,000; inhibition, % at 4 µM; Perilipin-5 (Homo sapiens) + 1-acylglycerol-3-phosphate O-acyltransferase ABHD5 (Homo …; AID 602281, 2012;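 active = inhibition above the mean inhibition across every tested compound plus 3 SD, cut at about 22% in these data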
Shn3 inh set2 – reduction of Shn3 3'UTR firefly luciferase signal, primary screen, Schnurri-3 inhibitor project, cell-based, Clone20 osteoblasts, set 2; Clone20 osteoblast Shn3 3'UTR firefly luciferase, 24 h; inhibition, % at 12.5 µM; hit rate 0.52% among 360,000;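 active = mean inhibition of at least 75% with every replicate also reaching 75%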
Peg3 prom inh – Peg3 promoter-driven luciferase inhibitors, primary screen, cell-based, HeLa, luciferase luminescence. hit rate 1.7% among 360,000. AID 588405, 2011. HeLa PEG-Prom luciferase reporter, overnight. inhibition, % at 20 µM;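 active = inhibition of at least 50% at 20 µM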
ABHD5 PLIN5 conf – ABHD5-PLIN5 interaction inhibitors, confirmation, biochemical, luminescence; hit rate 67% among 2,200; inhibition, % at 4 µM; shares compounds with ABHD5 PLIN5 PPI; AID 651612, 2012; in the data active = inhibition above about 23%
HNF4 counter – HNF4 dimerization inhibitors, counter-screen for ABHD5-PLIN5 interaction inhibitor project, biochemical, split-luciferase complementation, luminescence. AID 651674, 2012. shares compounds with ABHD5 PLIN5 PPI. hit rate 77% among 2,200. inhibition, % at 4 µM;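 active = mean inhibition across replicate wells exceeding the computed hit threshold, cut at about 13% in these data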;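 also: light from luciferase halves that rejoin when HNF4 fusion proteins dimerize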
Target sequence (P41235 whole entry, looked up, the tested form may be a part): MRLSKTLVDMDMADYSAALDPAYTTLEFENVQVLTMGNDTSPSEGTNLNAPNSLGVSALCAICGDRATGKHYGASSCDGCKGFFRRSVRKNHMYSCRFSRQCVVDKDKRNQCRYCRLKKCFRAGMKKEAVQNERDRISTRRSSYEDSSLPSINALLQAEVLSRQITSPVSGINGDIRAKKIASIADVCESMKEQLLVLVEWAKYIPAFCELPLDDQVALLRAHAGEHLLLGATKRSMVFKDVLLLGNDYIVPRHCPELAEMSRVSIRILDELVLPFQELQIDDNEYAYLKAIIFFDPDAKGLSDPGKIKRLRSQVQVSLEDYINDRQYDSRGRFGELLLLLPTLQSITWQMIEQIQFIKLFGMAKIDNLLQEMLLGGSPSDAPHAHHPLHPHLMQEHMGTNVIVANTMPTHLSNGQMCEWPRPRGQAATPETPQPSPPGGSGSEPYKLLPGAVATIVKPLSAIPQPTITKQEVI
Hits are given with their value; – = inactive; · = no result shown.

SMILES	EWS-Fli block	PAX8 inh HTS	MITF TRPM1 inh	ABHD5 PLIN5 PPI	Shn3 inh set2	Peg3 prom inh	ABHD5 PLIN5 conf	HNF4 counter
COc1ccccc1CNC(=O)C[C@@H]1CC[C@@H]2[C@H](COC[C@@H](O)CN2C(=O)Nc2ccc(Cl)cc2)O1	–	–	·	·	·	·	·	·
CC(=O)Oc1c(Br)cc(N(C(C)=O)S(=O)(=O)c2ccccc2)c2ccccc12	–	–	–	45	–	–	48	14
COc1ccc(-n2c(N)c(C(=O)NCc3ccco3)c3nc4ccccc4nc32)cc1	·	·	–	33	–	–	31	32
COc1cccc(S(=O)(=O)Nc2ccc3c(c2)C(=O)N(C)[C@H]2CC[C@@H](CC(=O)NCC4CCCCC4)O[C@@H]2CO3)c1	–	–	·	·	·	·	·	·
COCC(=O)N1[C@@H]2CN(C(=O)NC(C)C)c3ccccc3[C@@H]2[C@@H]1CO	–	–	·	·	·	·	·	·
Cc1ccc(S(=O)(=O)N(C)C[C@H]2Oc3ccc(NC(=O)Nc4cccc5ccccc45)cc3CC(=O)N([C@@H](C)CO)C[C@H]2C)cc1	–	·	·	·	·	·	·	·
C[C@@H]1CCCCO[C@H](CN(C)C(=O)Nc2ccc3c(c2)OCO3)[C@H](C)CN([C@@H](C)CO)C(=O)c2cc(NC(=O)Cc3ccccc3)ccc2O1	–	–	·	·	·	·	·	·
CC1=CC(C)(C)Nc2ccc(OC(=O)CN3C(=O)c4ccccc4C3=O)cc21	–	–	–	66.1	–	102.0	85.6	79.4
O=C(C[C@@H]1CC[C@H](NC(=O)c2ccccn2)[C@@H](CO)O1)NCc1cc(F)cc(F)c1	–	–	·	·	·	·	·	·
COC(=O)c1ccc(NC(=O)CCc2nnc3ccc(NCc4ccco4)nn23)cc1	·	–	–	57	–	–	–	14
Cc1ccc(-c2nc3c(c(=O)c4ccccc4n3C)c(=O)n2Cc2ccco2)cc1	–	–	–	37	·	–	–	13
COCCNc1nnnc2c1sc1nc(N3CCOCC3)c3c(c12)CC(C)(C)OC3	–	–	–	–	–	–	·	·
CN(Cc1nccn1C)C(=O)c1cc(COc2ccc3ncccc3c2)on1	–	–	–	–	–	–	·	·
COc1ccc(/C=C2\SC(=S)N(CCC(=O)Nc3ccccc3C(=O)O)C2=O)cc1	–	–	–	–	–	–	·	·
COc1cc(/C=C/[N+](=O)[O-])ccc1OC(=O)c1cc2ccccc2oc1=O	–	–	–	28	–	69	78	97
COc1ccccc1/C=N/NC(=O)c1ccc(-c2ccccc2)cc1	·	–	–	–	–	–	·	·
COc1ccccc1CNC(=O)C[C@@H]1C[C@@H]2c3cc(NC(=O)C4CCOCC4)ccc3O[C@@H]2[C@H](CO)O1	–	–	·	·	·	·	·	·
COc1ccc(NC(=O)N2C[C@@H](O)COC[C@H]3O[C@H](CC(=O)NCc4ccncn4)CC[C@@H]32)cc1	–	–	·	·	·	·	·	·
O=C(CSc1nnc(-c2ccc(Cl)cc2)n1Cc1ccco1)c1cccs1	·	·	–	33.1	–	–	–	13.7
Cc1cccnc1NC(=O)CCc1nnc2ccc(NCc3ccco3)nn12	·	–	–	32	–	–	–	–
Cc1ccc(S(=O)(=O)N(C)C[C@H]2Oc3ccc(NC(=O)CCN4CCOCC4)cc3CC(=O)N([C@H](C)CO)C[C@@H]2C)cc1	–	–	·	·	·	·	·	·
COc1ccc(C2(c3ccc(OC)cc3)NC(=O)N(CC(=O)Nc3ccccc3C(F)(F)F)C2=O)cc1	–	–	–	–	–	–	·	·
Cc1nc([N+](=O)[O-])c(Br)n1CC(=O)c1ccc(Cl)cc1	·	·	–	27	–	–	31	26
COc1cccc(C2=NC(C)(C)NC(c3ccccc3O)C2)c1 (stereo not given)	·	·	–	57	–	–	73	72
O=C(O)c1ccc(S(=O)(=O)c2ccc([N+](=O)[O-])cc2[N+](=O)[O-])cc1	–	–	–	42.3	–	–	68.3	110.2
SMILES	EWS-Fli block	PAX8 inh HTS	MITF TRPM1 inh	ABHD5 PLIN5 PPI	Shn3 inh set2	Peg3 prom inh	ABHD5 PLIN5 conf	HNF4 counter
COc1ccc(S(=O)(=O)N(C(=O)C(C)C)c2ccc3oc(=O)sc3c2)cc1	–	·	–	32	–	–	–	39
O=C(CSc1nc2scc(-c3ccco3)c2c(=O)n1-c1ccccc1)N1CCOCC1	·	·	–	–	–	–	·	·
COc1cccc(C2CC(c3ccccc3Cl)Nc3nc(N)nn32)c1 (stereo not given)	·	–	–	23.5	–	–	–	–
C=CCOc1cccc(/C=C\c2nc(O)c([N+](=O)[O-])c(=O)[nH]2)c1	–	–	·	46	–	–	79	69
CCC(=O)Nc1ccc2c(c1)C(=O)N(C)C[C@H](OC)[C@@H](C)CN(C(=O)c1ccc(F)cc1)[C@H](C)CO2	–	·	·	·	·	·	·	·
CN(C)CCn1cnc2c(c1=N)C(c1ccccc1)c1ccc3ccccc3c1O2 (stereo not given)	–	–	93	26	–	109	–	–
CCCNC(=O)[C@@H]1[C@@H](CO)[C@@H]2Cn3c(ccc(-c4cncnc4)c3=O)[C@H]1N2C(=O)Nc1ccccc1	–	·	·	·	·	·	·	·
CCOC(=O)/C(=C/c1c(C)n(C)c2ccc([N+](=O)[O-])cc12)C(C)=O	–	–	–	46	–	–	83	76
O=C(Nc1ccc2c(c1)OCO2)c1cnn2c(C(F)(F)F)cc(-c3ccco3)nc12	·	·	–	–	–	–	·	·
CCOC(=O)C(C(=O)OCC)C1OC(=O)c2cc3c(cc21)C(=O)OC3C(C(=O)OCC)C(=O)OCC (stereo not given)	–	–	–	32	–	–	42	28
Cn1c(=O)c(=O)n(C)c2cc([N+](=O)[O-])c([N+](=O)[O-])cc21	–	–	–	100	–	–	–	–
O=C1C(F)=CC(COC(c2ccccc2)(c2ccccc2)c2ccccc2)OC1n1cc(F)c(=O)[nH]c1=O (stereo not given)	69	–	114	42	98	98	101	97
Cc1cccc2c1N(CCCOc1ccccc1)C(=O)C2=O	·	·	–	–	–	–	·	·
O=C(/C=C\c1ccccc1OC(=O)c1ccccc1F)c1cc2ccccc2o1	–	–	–	69.9	–	–	100.3	97.6
O=C1OC(c2ccccc2)=N/C1=C\C=C\c1ccco1	–	–	–	39	–	–	–	35
CN1CCCC1CCOC(C)(c1ccccc1)c1ccc(Cl)cc1 (stereo not given)	–	–	–	25	–	–	33	17
C[C@@H]1CCCCO[C@@H](CN(C)S(=O)(=O)c2ccc(Cl)cc2)[C@@H](C)CN([C@@H](C)CO)C(=O)c2cc(NS(=O)(=O)c3ccc(F)cc3)ccc2O1	–	–	·	·	·	·	·	·
